Pf Dd2 inh: Plasmodium falciparum Dd2 growth inhibition; P. falciparum Dd2 growth, SYBR Green, 72 h; Potency, µM (top dose mostly 28.9 µM), inactives show top-dose activity, negative = inhibition, usual class: inhibitors; 120,000 compounds, 4.3% hits; AID 1347417; active = well fitted inhibition curve with a large enough effect;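 also: plate controls were DMSO vehicle for no effect and reference drug for full effect; nearly all actives have a fitted effect of over 65% in size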
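Infected erythrocytes (Dd2, 0.3% parasitemia, 2.5% hematocrit final) are added to compound in RPMI-1640/Albumax II medium, grown 72 h at 37C in low oxygen, then lysed with saponin/Triton-X containing SYBR Green and read by fluorescence.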
An asterisk follows results filed as active; i = inactive; [ ] = another dose, or the depositor's remark. The sample as a whole holds a higher share of hits than the screen did. Potency is read from the fitted curve at half-maximal effect.

SMILES	Pf Dd2 inh
COCCc1nncn1C1CCN(S(=O)(=O)c2ccccc2C(F)(F)F)CC1	-20%
COc1cccc(CN2CC3(C2)NC(=O)c2ccccc2O3)c1	-4%[44.1 µM]
COc1ccc2nc([C@H]3CCN(Cc4ccncc4)C3)[nH]c2c1	i
Cc1nn2c(c1-c1ccccc1Oc1ccccc1)N(Cc1ccccc1O)CCC2	0.56µM*
CCc1nc2c(c(-c3ccc(Cl)cc3)n1)CN([S+](=O)([O-])c1ccc(C)cc1)CC2	i
COc1cccc(CN2Cc3nc(N(C)c4ccccc4)ccc3OCC2=O)c1	15%[44.1 µM]
c1ccc(N2CCN(c3cc4c(cn3)CN(Cc3ccncc3)CCN4)CC2)nc1	-1%[44.1 µM]
Cc1ccc(Cl)cc1N1CCN(C(=O)CCc2nnc3n(C)c(=O)c4ccccc4n23)CC1	-19%
CCC1CCCCN1CCCNC(=O)c1ccc2c(c1)N(Cc1cccc(Cl)c1)C(=O)c1ccccc1S2(=O)=O (stereo unspecified)	-6%
O=C(Nc1cccc(Cl)c1F)N1CCC(Oc2ncccc2C(=O)N2CCOCC2)C1 (stereo unspecified)	12%
CCOC(=O)N1CCc2c(sc3c2c(=O)n(Cc2ccccc2)c(=O)n3Cc2c(F)cccc2Cl)C1	3.2µM*
O=C(CCS(=O)(=O)c1cc(Br)cc2c1N(C(=O)C1CC1)CC2)NCc1ccc(Cl)cc1	6.3µM*
CN(C(=O)CN1C(=O)C(c2ccccc2)=NC12CCCC2)c1ccccc1	i
O=C(NCC(c1ccc2c(c1)OCO2)N1CCOCC1)C(=O)Nc1cccc(Cl)c1 (stereo unspecified)	-10%
CC(=O)Nc1cccc(-c2nnc(SCC(=O)c3cc([N+](=O)[O-])ccc3Cl)o2)c1	i
COc1cccc(-c2ccc3c(N)c(C(=O)Nc4ccc(C)c(F)c4)sc3n2)c1	5%
CCNC(=O)CCc1c(C)nn(-c2cccc(C)c2)c1Oc1ccccc1C	-7%
O=C(COc1ccccc1)Nc1ccc2nc(SCC(=O)N3CCCC3)sc2c1	11µM*
O=C(NCCc1ccccc1F)C1CN(c2cccc(Cl)c2)C(=O)N1 (stereo unspecified)	-15%
FC(F)(F)c1ccc(N2C3CCC2CN(Cc2cccc(-c4cccnc4)c2)C3)cc1	11µM*
CC(C)CCC(=O)N[C@@H]1CN(C)C[C@H]1CN(C)C	17%
O=C1CCN(S(=O)(=O)c2ccccc2)CCCNCCN1	1%
Cc1cn2nc(C(=O)NCc3ccc(F)cc3F)cc2c(=O)[nH]1	3.2µM*
COc1ccccc1N1CCN(C(=O)c2cc3c(-c4ccccc4F)nn(C)c3s2)CC1	11µM*
COc1ccc(-c2noc(CN3CCN(c4cccc(Cl)c4)CC3)n2)cc1	17%
SMILES	Pf Dd2 inh
NCCn1cc(C(=O)NC2C3CN4CCN(C3)CC2(c2ccccc2)C4)nn1 (stereo unspecified)	0%
O=C(NCC1Cn2cccc2C(=O)N1Cc1ccccc1)c1ccncc1 (stereo unspecified)	-7%
COc1ccc(-c2nnc(SCC(=O)N3CCC(C)CC3)o2)cc1	-13%
COCC(=O)N(C1CCOCC1)C1CCN(C(=O)Cc2ccc(C)cc2)CC1	-5%
CCN(CC)C(=O)c1sc2c(c1C)c(=O)n(-c1ccc(C)c(C)c1)c(=O)n2Cc1cc(=O)n2c(C)cccc2n1	-7%
COc1ccccc1NC(=O)C1=C(C)Nc2nc3ccccc3n2C1c1cccc(OC)c1OC (stereo unspecified)	i
CCCc1noc(-c2ccn3c(CNC(=O)c4ccc(F)cc4Cl)nnc3c2)n1	3.5µM*
Cc1nncn1C1CCN(S(=O)(=O)c2ccc(C(C)C)cc2)CC1	i
NC(=O)C1CCN(C(=O)[C@H]2C[C@@H](O)[C@H](O)[C@@H]3N=C(Nc4cccc(C(F)(F)F)c4)S[C@@H]32)CC1	i
CC(C)CNc1ccc2c(n1)C(C)(C(=O)Nc1ccncc1)CN(Cc1ccccc1)C2 (stereo unspecified)	2.2µM*
O=C(NC[C@H]1O[C@@H](CO)[C@@H](O)[C@H]1N1CCN(c2ccccn2)CC1)c1ccco1	-17%
O=C(NC1CCCCC1)O[C@@H]1CO[C@H]2[C@@H]1OC[C@@H]2NC(=O)c1ccccc1	-9%[44.1 µM]
COc1cccc(N2C(=O)NC(=NC3CCCCC3)C23CCN(Cc2cccn2C)CC3)c1	-20%
C=CCC1(C(=O)O)CCCN(Cc2ccc(OC)c(COC)c2)C1 (stereo unspecified)	-7%
O=C1c2cnc(-c3cccc(CO)c3)nc2OCCN1c1cccc(C(F)(F)F)c1	14µM*
COC1CN(C2CCN(C(=O)Cc3ccccc3)CC2)C12CCOCC2 (stereo unspecified)	i
CC(=O)NCCNc1cc(C)c2ccc(Cl)cc2n1	-12%
Cc1ccc(NC(=O)Cn2cc(C(=O)c3ccccc3)c3ccccc32)c(C)c1	7%
CC1CCc2c(sc(NC(=O)CCCOc3ccccc3)c2C(N)=O)C1 (stereo unspecified)	30%
CCOc1ccccc1C1NC(=O)N(CC(=O)NCc2ccc(C)cc2)C2=C1C(=O)OC2 (stereo unspecified)	i
Cc1nc(C)c(CN(C)C2CCCN(CCc3ccccc3)C2)nc1C (stereo unspecified)	-16%
Cc1ccc(CN2CCN(C(=O)c3ccc4c(c3)C(O)CCCCCN4C)CC2)cc1 (stereo unspecified)	13µM*
CC(=O)c1ccccc1OCC(O)Cn1c(CO)nc2ccccc21 (stereo unspecified)	i
CC(C)NC(=O)c1nc(-c2cccc(C(F)(F)F)c2)c2ccccn12	-10%[44.1 µM]
COc1cccc(C(=O)Nc2ccccc2-c2nc3ccccc3s2)c1	i
SMILES	Pf Dd2 inh
COc1cc2c(cc1OCc1ccncc1)NC(=O)C21CCN(C(C)=O)CC1	i
Cc1cccc(C(=O)N2CCCC(c3noc(COc4ccccc4)n3)C2)c1 (stereo unspecified)	2%
CN(C)C[C@@H]1CN(c2ccccn2)C[C@H]1NC(=O)NC1CCCCC1	-23%
CN(Cc1ccccc1)C(=O)Cn1c2c(c(=O)n1Cc1ccccc1)CCN(Cc1ccccc1)C2	7%
COc1cccc(CC(=O)NCCC2CCN(C(=O)Nc3ccccc3C)CC2)c1	-10%
COCCn1ncc(N2CCCC(CC(=O)NCc3ccc(C)cc3)C2)cc1=O (stereo unspecified)	20%
CCOC(=O)N1CCc2c(sc(NCc3ccc(N(C)C)cc3)c2C(=O)Nc2ccc(OC)cc2)C1	11µM*
O=C1Cc2c(-c3ccccc3Cl)n[nH]c2CN1Cc1ccccc1	7%[44.1 µM]
CCOc1ccc(CN(CCc2ccc3c(c2)OCO3)Cc2cccc(Br)c2)cc1	3%
COc1cc([C@@H]2c3cc4c(cc3[C@H](O)[C@@H](CO)[C@@H]2C(=O)N2CCCC2)OCO4)cc(OC)c1OC	3%
COc1cccc(-c2nn(C)c3sc(C(=O)NCc4ccc(C)cc4)cc23)c1	10%
COCCCn1c(CN(C)CCc2ccccc2)cnc1S(=O)(=O)C1CCCC1	i
COc1ccc(CCNC(=O)c2cnn(-c3cccc(C)c3)c2C2CCN(C(=O)OC(C)(C)C)CC2)cc1OC	11µM*
Cc1cccc(CN2CCC(N3CCCC(C(=O)NC4CC4)C3)CC2)c1 (stereo unspecified)	-23%
CC(C)N1CC2(C1)C(=O)N(C)C(=O)[C@@H]1C[C@@H](O)CN12	i
CCS(=O)(=O)N1CCC[C@H]1C(=O)N1CCCCCCNC(=O)CC1	5%
Cc1ccc(Cl)cc1-n1nc(-c2c(C)nc3scc(CC(=O)NCCC(C)C)n3c2=O)cc1C	7.9µM*
CCNC(=O)NC[C@@H]1C=C(C)[C@H](CC(=O)N2CCN(C(C)=O)CC2)C[C@H]1C(C)C	-19%[44.1 µM]

From PubChem BioAssay
